Here are results for 5 compounds from PubChem BioAssay.

Each structure is given as a SMILES string. Records with an inconclusive call do not appear. Active and inactive are the calls of the source.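 How the source made its calls, unless noted: active means RAM network inhibition above 8.4% in each of two replicates, 3 SD over the compound average; inconclusive means above 8.4% inhibition in only one replicate; inactive means 8.4% inhibition or less in each replicate.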

A short description of assay [1]: reducers of endogenous Her2 protein level, primary screen, SKBR3 breast tumor cells, AlphaScreen, ATP viability (AID 461;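 active means Her2 level under about 52% in both replicate screens, with viability over 70% of control, limit read from the data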;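 on Her2 level: lower value means less Her2 protein in the cells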;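 on viability: percent of carrier control wells set as 100% viability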). The following applies: 18-24 h, measured here: SKBR3 viability, ATP luminescence, at 10 µM. A general note: Bead proximity is the source of the signal in Alpha formats.
The target in assay [2] is Receptor tyrosine-protein kinase erbB-2 (Homo sapiens) (UniProt P04626). The assay is described as above. The following applies: 18-24 h, at 10 µM, stronger effect = lower value.
Receptor tyrosine-protein kinase erbB-2 (Homo sapiens), sequence (P04626 whole entry, looked up): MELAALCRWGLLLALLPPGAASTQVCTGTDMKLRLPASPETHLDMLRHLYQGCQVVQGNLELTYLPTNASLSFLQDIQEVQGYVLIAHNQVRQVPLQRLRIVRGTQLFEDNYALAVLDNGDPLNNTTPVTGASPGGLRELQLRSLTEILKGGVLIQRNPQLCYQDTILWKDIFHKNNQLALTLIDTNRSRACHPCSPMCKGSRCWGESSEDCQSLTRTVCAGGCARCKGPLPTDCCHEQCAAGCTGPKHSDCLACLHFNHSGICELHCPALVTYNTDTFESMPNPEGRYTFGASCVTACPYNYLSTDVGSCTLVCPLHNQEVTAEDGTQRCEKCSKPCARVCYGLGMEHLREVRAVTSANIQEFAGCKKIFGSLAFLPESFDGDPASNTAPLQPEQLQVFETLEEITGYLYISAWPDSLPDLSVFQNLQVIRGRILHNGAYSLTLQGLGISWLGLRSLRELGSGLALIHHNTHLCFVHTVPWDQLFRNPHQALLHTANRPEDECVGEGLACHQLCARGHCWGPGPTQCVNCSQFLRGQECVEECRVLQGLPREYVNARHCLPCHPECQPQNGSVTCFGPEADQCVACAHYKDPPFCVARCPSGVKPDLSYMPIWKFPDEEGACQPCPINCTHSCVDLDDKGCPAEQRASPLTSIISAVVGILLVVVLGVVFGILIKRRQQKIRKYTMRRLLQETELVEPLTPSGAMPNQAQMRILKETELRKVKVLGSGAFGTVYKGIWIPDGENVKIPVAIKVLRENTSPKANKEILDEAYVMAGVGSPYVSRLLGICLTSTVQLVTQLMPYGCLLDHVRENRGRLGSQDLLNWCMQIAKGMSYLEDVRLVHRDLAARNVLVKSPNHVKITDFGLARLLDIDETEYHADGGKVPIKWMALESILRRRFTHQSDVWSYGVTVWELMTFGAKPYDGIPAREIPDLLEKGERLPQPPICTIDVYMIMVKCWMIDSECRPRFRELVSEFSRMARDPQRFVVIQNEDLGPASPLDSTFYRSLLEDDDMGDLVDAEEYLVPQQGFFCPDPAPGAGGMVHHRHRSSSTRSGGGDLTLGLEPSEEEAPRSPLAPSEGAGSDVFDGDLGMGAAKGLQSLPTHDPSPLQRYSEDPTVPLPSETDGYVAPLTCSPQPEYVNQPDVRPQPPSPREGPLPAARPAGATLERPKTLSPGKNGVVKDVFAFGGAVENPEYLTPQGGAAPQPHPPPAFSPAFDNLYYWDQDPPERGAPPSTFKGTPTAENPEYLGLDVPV
Assay [3] is described as follows: SK-BR-3 cell growth inhibitors, pilot screen, 24 h, human (AID 572;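 active means viability at or below 10% of carrier control in both of two separate runs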;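 further: compound exposure lasted between 18 and 24 h rather than exactly 24 h; 100% = carrier-treated control wells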). As to conditions: SK-BR-3 viability, CellTiter-Glo luminescence, at 10 µM, stronger effect = lower value. In general terms: Cellular ATP, detected with luciferase, serves as a proxy for viable cell number.
Assay [4] in a line: HUVEC growth inhibition – cell-based, human, primary screen (AID 575;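 active means viability at or below 30% in both replicate assays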;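 further: 100% = median of untreated cell wells with 0.1% DMSO on each plate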). As to conditions: HUVEC proliferation, CellTiter-Glo luminescence, 72 h; at 10 µM; stronger effect = lower value.
Assay [5] in a line: growth inhibitors of H69AR lung tumor, primary screen, human, duplicate replicates (AID 580;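 active means viability at or under a set limit in both replicates, limit being median viability minus 3 SD, cut at about 48% in these data, passing the limit was not always enough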;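 further: 100% = mean luminescence of untreated wells and 0% = no signal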). The following applies: H69AR lung tumor cells viability, ATP luminescence, 72 h; at 10 µM; stronger effect = lower value.
Assay [6] in a line: reversal of MRP1-mediated doxorubicin resistance, pilot screen, H69AR cells, doxorubicin co-treatment (AID 601;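 active means viability loss from added drug above about 55%, and viability with drug at most 40%, in both replicates, limit read from the data, passing the limit was not always enough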). As to conditions: CellTiter-Glo, 72 h, at 10 µM; for differential viability (reversal): stronger effect = higher value.
Assay [7] in a line: 384-well plate pilot, post-Golgi transport modulator project, inhibition of yeast transport mutant growth (AID 636; in the data active means inhibition above about 31%). As to conditions: absorbance 615 nm, about 18 h, stronger effect = higher value.
The nature of assay [8]: growth suppression of yeast trafficking mutant, preliminary HTS, modulators of trafficking downstream of Golgi apparatus project, 1536-format plate, OD 615 nm (AID 637; in the data active means inhibition above about 30%). The following applies: yeast transport mutant growth, absorbance 615 nm, 18 h; stronger effect = higher value.
A short description of assay [9]: OD615 S. cerevisiae growth inhibition, permissive medium, pilot counter-assay, permissive growth control for S. cerevisiae lifespan shortening project (AID 705;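 active means growth inhibition above 25% in both replicates, a cutoff set 3 SD above the mean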). The following applies: OD615, 24 h, at 10 µM, stronger effect = higher value.
The nature of assay [10]: Restrictive medium S. cerevisiae growth inhibition, OD615, pilot screen of yeast lifespan reduction project, restrictive growth control (AID 706;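 active means growth inhibition above a set limit, 3 SD over mean compound inhibition, in both replicates, cut at about 43% in these data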;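 further: modified DeaD lifespan yeast strain shifted to restrictive glucose medium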). The following applies: OD615, 48 h, at 10 µM, stronger effect = higher value.
Assay [11] is described as follows: viability gain of MRP-1-high H69AR cells under doxorubicin, pilot screen, MRP-1 activator project, CellTiter-Glo, duplicate (AID 807;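 active means viability increase at or above a cutoff of the median across tested compounds plus 3 SD, cut at about 8.5% in these data, passing the limit was not always enough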;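 further: compound pretreatment 18-22 h then 72 h combined with doxorubicin; 0% = doxorubicin alone and 100% = vehicle without doxorubicin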). As to conditions: H69AR viability with doxorubicin, CellTiter-Glo luminescence; at 10 µM; stronger effect = higher value.
Assay [12] is described as follows: growth suppression of beta-catenin knockout HCT116, pilot screen, human colon tumor cells (AID 823;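 active means cell viability at or below a set limit in both duplicate runs, the limit being the all-compound median minus 4 SD, cut at about 23% in these data, passing the limit was not always enough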;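 further: 0% = wells killed by 20 µM Hyamine and 100% = untreated DMSO cell wells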). As to conditions: CellTiter-Glo, 60 h, at 10 µM, stronger effect = lower value.
Assay [13] in a line: growth suppression of PTEN-deleted HCT116, pilot screen, cell-based, HCT116 clonal line, CellTiter-Glo (AID 824;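 active means viability at or below 27.92% in each of two runs, the all-compound median minus 4 SD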;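 further: 0% = 20 µM Hyamine control and 100% = vehicle cell control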). The following applies: 60 h, at 10 µM, stronger effect = lower value.
Assay [14] in a line: inhibitors of the yeast RAM network, pilot screen, dse1pr::URA3 reporter, 5-FOA selection (AID 869;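 active means inhibition over a set limit, the all-compound mean plus 3 SD, in both replicate runs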;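 further: 0% = DMSO wells with no growth and 100% = 10 µM 1-NA-PP1 with full growth; RAM network block rescues cells from 5-FOA so hits raise OD615 growth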). As to conditions: S. cerevisiae dse1pr::URA3 5-FOA growth, OD615, 2 d; at 10 µM; stronger effect = higher value; strain carries analog-sensitive mutant Cbk1 kinase.
Assay [15] can be described thus: RAM signaling pathway blockade in yeast – S. cerevisiae, Pdr1DBD-CYC8 efflux-inhibited sensitized strain, primary screen (AID 1298).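 Further: 0% = DMSO untreated cells without growth and 100% = 10 µM 1-NA-PP1 full growth; higher means more yeast growth rescued from 5-FOA killing.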 As to conditions: S. cerevisiae cbk1-as DSE1-URA3 strain, 5-FOA growth OD615, 2 d; at 50 µM; stronger effect = higher value.
Where [16] appears, read: H69AR cells + 2 uM doxorubicin, measured here: viability with 2 uM doxorubicin, stronger effect = lower value.
Setting [17] is: H69AR cells, compound alone cytotoxicity.

One may read the viability as a read-out of living cells in per cent, often relative to untreated cells. As a reminder, the inhibition is the relative decrease from the control value, in per cent. With `Cc1cc(C)nc(NC2=NCC(=O)N2c2ccccc2Br)n1`, the viability in assay [1] is 93%; in assay [3], 93% (inactive); in [4], 101% (inactive); in [5] it was 89.8% (inactive); in assay [6] (setting [16]) it was 100%; in [6] (setting [17]) it was 89.8%. For the same compound, the results for the viability in [12] and in [13] were 95.4% (inactive) and 100% (inactive), respectively. In addition, the Her2 level in assay [2] was 93.5% (inactive). In [6] (H69AR cells + 2 uM doxorubicin), the differential viability (reversal) was -10.2% (inactive). The inhibition was -7.07% (inactive) in assay [7], -2.33% (inactive) in [8] and 2.06% (inactive) in assay [14]. In addition, the growth inhibition in assay [9] is -2.53% (inactive); in [10], 4.3% (inactive). For the same compound, the viability increase in assay [11] is -0.37% (inactive). The RAM network inhibition in assay [15] is 8.53% (inactive).

For the compound `O=C(CCN1C(=O)c2ccccc2C1=O)NCCN1CCOCC1`, the viability in assay [1] was 105%; in assay [3], 105% (inactive); in [4], 86.3% (inactive); in assay [5], 95.3% (inactive); in assay [6] (setting [16]) it was 101%; in [6] (setting [17]) it was 95.3%. Besides, the viability in [12] is 93.8% (inactive); in [13], 104% (inactive). The Her2 level in [2] is 119% (inactive). Further, the differential viability (reversal) in assay [6] (H69AR cells + 2 uM doxorubicin) is -5.16% (inactive). The inhibition in [7] was 1.95% (inactive); in assay [8], -9.5% (inactive); in assay [14], 0.42% (inactive). Moreover, the growth inhibition in assay [9] is -11.9% (inactive); in assay [10], -6.59% (inactive). In addition, the viability increase in assay [11] is 0.61% (inactive). Besides, the RAM network inhibition in assay [15] was 2.35% (inactive).

On to `CCOC(=O)CN1C(=O)C(=O)c2cccc(C)c21`, for which the viability in assay [1] was 80%; in assay [3], 80% (inactive); in assay [4], 86.5% (inactive); in assay [5], 76% (inactive); in [6] (setting [16]) it was 76.6%; in assay [6] (setting [17]), 76%. The viability in assay [12] was 88.4% (inactive); in assay [13] it was 92.4% (inactive). Further, the Her2 level in assay [2] was 101% (inactive). For the same compound, the differential viability (reversal) in [6] (H69AR cells + 2 uM doxorubicin) was -0.56% (inactive). The values for the inhibition in assay [7], in assay [8] and in assay [14] were -1.54% (inactive), -0.5% (inactive) and 1.77% (inactive), respectively. For the same compound, the figures for the growth inhibition in assay [9] and in [10] were 0.235% (inactive) and -4.38% (inactive), respectively. Further, the viability increase in assay [11] was -4.97% (inactive). The RAM network inhibition in [15] was 1.05% (inactive).

Turning to `O=C(CSc1nnc(Cn2c(=O)sc3ccccc32)n1-c1ccccc1)Nc1nccs1`, the viability in [1] was 97%; in assay [3] it was 97% (inactive); in assay [4], 66.9% (inactive); in [5] it was 84.2% (inactive); in assay [6] (setting [16]), 84%; in [6] (setting [17]), 84.2%. Besides, the results for the viability in assay [12] and in assay [13] were 89.5% (inactive) and 90% (inactive), respectively. Moreover, the Her2 level in assay [2] was 106% (inactive). Further, the differential viability (reversal) in [6] (H69AR cells + 2 uM doxorubicin) was 0.24% (inactive). Besides, the inhibition is -5.73% (inactive) in [7], -4.43% (inactive) in assay [8] and 2.44% (inactive) in assay [14]. Besides, the growth inhibition in assay [9] is 11.2% (inactive); in assay [10], 27.2% (inactive). Moreover, the viability increase in assay [11] is -3.44% (inactive). For the same compound, in [15], the RAM network inhibition is 2.05% (inactive).

`CC1CC(NC(=O)c2cnc3n(c2=O)CCS3)CC(C)(C)C1` (stereo not given): the viability in [1] was 83.5%; in assay [3] it was 83.5% (inactive); in [4] it was 85.8% (inactive); in [5], 91.7% (inactive); in assay [6] (setting [16]), 85.6%; in [6] (setting [17]) it was 91.7%. The viability in [12] is 99% (inactive); in [13] it was 90% (inactive). Further, in assay [2], the Her2 level is 108% (inactive). Also, the differential viability (reversal) in [6] (H69AR cells + 2 uM doxorubicin) is 6.09% (inactive). In addition, the results for the inhibition in assay [7], in assay [8] and in assay [14] were -4.13% (inactive), -3% (inactive) and 0.545% (inactive), respectively. The growth inhibition in assay [9] was -8.98% (inactive); in assay [10], -8.4% (inactive). For the same compound, the viability increase in assay [11] was -0.41% (inactive). The RAM network inhibition in assay [15] is 0.68% (inactive).
